The record followed here is PubChem BioAssay (NCATS).

Structures are written as SMILES. Records with an inconclusive call do not appear. Active and inactive are the calls of the source. Calls follow the shape of the dose curve; as a rule, active = well fitted curve in the direction sought with a large enough effect; inconclusive = small, poorly fitted or top-dose-only effect, or another doubt; inactive = no such curve, though single readings can be large; an effect the other way counts as inactive or inconclusive. Residues, ends and D or L forms follow the SMILES beside them. *: point of attachment. Cbz = O=C(OCc1ccccc1)*

Assay [1] can be described thus: Quantitative High-Throughput drug screen in 47 multiple myeloma cell lines against the NCATS MIPE library collection: KHM11_PLB cell viability assay (AID 1918962). Also: nearly all actives have a fitted effect of over 35% in size. Summed up:
(§1)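 Myeloma cell lines, 500 cells per well, exposed to MIPE 4.0 library compounds for 48 h at 37C, 5% CO2. Viability from ATP by CellTiter-Glo luminescence; normalised to DMSO (100%) and media-only (0%) wells.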

Assay [2] is described as follows: Quantitative High-Throughput drug screen in 47 multiple myeloma cell lines against the NCATS MIPE library collection: JIM3_ECACC cell viability assay (AID 1918963; also: nearly all actives have a fitted effect of over 35% in size). Summed up: as §1
Assay [3] in a line: Quantitative High-Throughput drug screen in 47 multiple myeloma cell lines against the NCATS MIPE library collection: JIM1_ECACC cell viability assay (AID 1918964). Summed up:
(§2)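 CellTiter-Glo ATP luminescence gave viability after 48 h compound treatment at 37C of 500 multiple myeloma cells per well. Normalisation used DMSO-only wells as 100% and media-only wells as 0% viability; primary qHTS of approved and investigational drugs.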

Assay [4] can be described thus: Quantitative High-Throughput drug screen in 47 multiple myeloma cell lines against the NCATS MIPE library collection: INA6_PLB cell viability assay (AID 1918965; also: nearly all actives have a fitted effect of over 55% in size). Summed up:
as §1

Assay [5] is described as follows: Quantitative High-Throughput drug screen in 47 multiple myeloma cell lines against the NCATS MIPE library collection: JJN3_DSMZ cell viability assay (AID 1918966; also: nearly all actives have a fitted effect of over 50% in size). A digest of the protocol:
as §2

Assay [6] in a line: Quantitative High-Throughput drug screen in 47 multiple myeloma cell lines against the NCATS MIPE library collection: H1112_PLB cell viability assay (AID 1918967; also: nearly all actives have a fitted effect of over 30% in size). A digest of the protocol:
as §2

The nature of assay [7]: Quantitative High-Throughput drug screen in 47 multiple myeloma cell lines against the NCATS MIPE library collection: Karpas25_ECACC cell viability assay (AID 1918968; also: nearly all actives have a fitted effect of over 35% in size). A digest of the protocol: as §2
A short description of assay [8]: Quantitative High-Throughput drug screen in 47 multiple myeloma cell lines against the NCATS MIPE library collection: KMS27_JCRB cell viability assay (AID 1918970). Also: nearly all actives have a fitted effect of over 30% in size. The following applies: KMS27 myeloma cells, CellTiter-Glo ATP viability, 48 h; viability (% of DMSO): at 45.8 µM (top of the series). Summed up:
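CellTiter-Glo luminescence after 48 h drug exposure at 37 °C; 500 cells/well, 1536-well format, pin-tool compound addition; DMSO = 100%, media-only = 0% viability.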

Assay [9] can be described thus: Quantitative High-Throughput drug screen in 47 multiple myeloma cell lines against the NCATS MIPE library collection: KMS12BM_JCRB cell viability assay (AID 1918971). Also: nearly all actives have a fitted effect of over 35% in size. Summed up:
(§3)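 Myeloma cells (500 per well) were exposed to MIPE 4.0 compounds by pin transfer and incubated 48 hours at 37C, 5% CO2. Viability was read as ATP by CellTiter-Glo luminescence, normalised to DMSO (100%) and media-only (0%) wells.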

Assay [10] is described as follows: Quantitative High-Throughput drug screen in 47 multiple myeloma cell lines against the NCATS MIPE library collection: KMS12PE_JCRB cell viability assay (AID 1918972). Also: nearly all actives have a fitted effect of over 30% in size. Summed up:
as §1

The nature of assay [11]: Quantitative High-Throughput drug screen in 47 multiple myeloma cell lines against the NCATS MIPE library collection: KMS20_JCRB cell viability assay (AID 1918973). Also: nearly all actives have a fitted effect of over 45% in size. A digest of the protocol:
as §2

A short description of assay [12]: Quantitative High-Throughput drug screen in 47 multiple myeloma cell lines against the NCATS MIPE library collection: KMS26_JCRB cell viability assay (AID 1918975). Also: nearly all actives have a fitted effect of over 45% in size. Summed up: as §3
Assay [13] is described as follows: Quantitative High-Throughput drug screen in 47 multiple myeloma cell lines against the NCATS MIPE library collection: MMM1_PLB cell viability assay (AID 1918976). Also: nearly all actives have a fitted effect of over 35% in size. Summed up: (§4)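 500 cells/well per myeloma line exposed to pinned MIPE 4.0 compounds for 48 h at 37 °C, 5% CO2. Viability read as ATP by CellTiter-Glo luminescence, normalised to DMSO-only (100%) and media-only (0%) wells.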

The nature of assay [14]: Quantitative High-Throughput drug screen in 47 multiple myeloma cell lines against the NCATS MIPE library collection: MOLP8_DSMZ cell viability assay (AID 1918977). Also: nearly all actives have a fitted effect of over 45% in size. Summed up: as §4
Assay [15] is described as follows: Quantitative High-Throughput drug screen in 47 multiple myeloma cell lines against the NCATS MIPE library collection: NCIH929_DSMZ cell viability assay (AID 1918978). Also: nearly all actives have a fitted effect of over 35% in size. Summed up:
as §4

Assay [16] can be described thus: Quantitative High-Throughput drug screen in 47 multiple myeloma cell lines against the NCATS MIPE library collection: OCIMY1_PLB cell viability assay (AID 1918979). Also: nearly all actives have a fitted effect of over 35% in size. Summed up: as §4
Assay [17] in a line: Quantitative High-Throughput drug screen in 47 multiple myeloma cell lines against the NCATS MIPE library collection: MM1S_ATCC cell viability assay (AID 1918980). Also: nearly all actives have a fitted effect of over 45% in size. A digest of the protocol:
as §4

The nature of assay [18]: Quantitative High-Throughput drug screen in 47 multiple myeloma cell lines against the NCATS MIPE library collection: MM1R_ATCC cell viability assay (AID 1918981). Also: nearly all actives have a fitted effect of over 35% in size. A digest of the protocol:
as §4

A short description of assay [19]: Quantitative High-Throughput drug screen in 47 multiple myeloma cell lines against the NCATS MIPE library collection: Karpas417_ECACC cell viability assay (AID 1918961). To be noted: Karpas417 myeloma viability, CellTiter-Glo ATP luminescence, 48 h; viability (% of DMSO): at 45.8 µM (top of the series). Summed up: as §1
In general terms: ATP-based viability assays read luminescence as a measure of living cells.
Potency is read from the fitted curve at half-maximal effect.

On to `CC(C)C[C@@H](C=O)NC(=O)[C@H](CC(C)C)NC(=O)[C@H](CC(C)C)NC(=O)OCc1ccccc1` (Cbz-Leu-Leu-Leu-aldehyde), for which the Potency in [1] was 187 nM (active); in assay [2], 526 nM (active); in assay [3], 209 nM (active); in assay [4] it was 148 nM (active); in [5], 469 nM (active); in [6], 264 nM (active). Further, the Potency in [7] was 235 nM (active); in assay [8], 166 nM (active); in assay [9], 469 nM (active); in [10], 105 nM (active); in [11], 526 nM (active); in [12], 590 nM (active). For the same compound, the Potency was 2350 nM (active) in assay [13]; 469 nM (active) in assay [14]; 118 nM (active) in assay [15]; 332 nM (active) in [16]; 166 nM (active) in assay [17]; 332 nM (active) in [18].

As to `COC1=C2C[C@@H](C)C[C@H](OC)[C@@H](O)[C@@H](C)C=C(C)[C@H](OC(N)=O)[C@@H](OC)C=CC=C(C)C(=O)NC(=CC1=O)C2=O`, the Potency in assay [1] was 132 nM (active); in [2], 209 nM (active); in assay [3], 7430 nM (active); in [4], 148 nM (active); in assay [5], 66.2 nM (active); in [6], 1870 nM (active). For the same compound, the Potency was 118 nM (active) in assay [7]; 118 nM (active) in assay [9]; 41.8 nM (active) in assay [11]; 52.6 nM (active) in assay [12]; 1050 nM (active) in assay [13]; 41.8 nM (active) in assay [14]. In addition, the Potency in [15] was 118 nM (active); in assay [16] it was 166 nM (active); in assay [17] it was 59 nM (active); in [18] it was 37.2 nM (active).

With `C[C@H](NCc1ccc2c(c1)nc(NC(=O)c1ccc(-c3cn[nH]c3)s1)n2CCc1ccccc1)C(C)(C)C`, the Potency in [1] was 590 nM (active); in assay [2], 1480 nM (active); in assay [3] it was 418 nM (active); in [4] it was 833 nM (active); in [5], 1180 nM (active); in assay [6], 1660 nM (active). In addition, the Potency in assay [7] is 1480 nM (active); in assay [8], 418 nM (active); in [9] it was 2350 nM (active); in assay [10] it was 743 nM (active); in assay [11], 935 nM (active); in assay [12] it was 1870 nM (active). In addition, the Potency in assay [13] is 2350 nM (active); in assay [14] it was 590 nM (active); in assay [15], 1050 nM (active); in assay [16], 1870 nM (active); in assay [18] it was 1660 nM (active).

As to `Cc1cc(Nc2ncc3c(n2)N(C)C(=O)N(c2cc(NC(=O)c4cccc(C(F)(F)F)c4)ccc2C)C3)n(C)n1`, the Potency in assay [1] was 372 nM (active); in assay [2], 2640 nM (active); in [3] it was 118 nM (active); in assay [4], 469 nM (active); in assay [5], 1320 nM (active); in assay [6] it was 2640 nM (active). Also, the Potency was 372 nM (active) in assay [7]; 1870 nM (active) in assay [8]; 1050 nM (active) in [10]; 5900 nM (active) in [12]; 296 nM (active) in [14]; 1050 nM (active) in [15]. Moreover, the Potency in assay [17] is 935 nM (active); in assay [18] it was 1320 nM (active).

`COc1cc2c(Nc3ccc(Cl)c(Cl)c3F)ncnc2cc1OCC1C[C@@H]2CN(C)C[C@H]2C1`: the Potency was 5900 nM (active) in assay [1]; 4180 nM (active) in assay [2]; 14800 nM (active) in assay [3]; 1480 nM (active) in assay [4]; 1320 nM (active) in [5]; 2350 nM (active) in assay [6]. Also, the Potency in assay [7] was 2350 nM (active); in [8], 5900 nM (active); in [9] it was 5260 nM (active); in assay [10] it was 1870 nM (active); in [11], 1870 nM (active); in [12], 2350 nM (active). Further, the Potency in assay [13] was 23500 nM (active); in [15] it was 2090 nM (active); in assay [17], 16600 nM (active); in assay [18], 16600 nM (active).

Take `O=C(Nc1ccc(Oc2ccnc3[nH]ccc23)c(F)c1)c1cccn(-c2ccc(F)cc2)c1=O`: the Potency in assay [19] is 4.7 nM (active); in assay [5], 20900 nM (active); in assay [18], 10500 nM (active). Further, the Potency result in assay [10], in assay [11], in [16] and in [17] was “inactive” in each case.

As for `Cc1ncc(-c2ccnc(Nc3ccc(S(C)(=O)=O)cc3)n2)n1C(C)C`, the Potency in assay [1] was 1660 nM (active); in assay [2], 2350 nM (active); in [3], 2350 nM (active); in assay [4], 1180 nM (active); in assay [5], 2090 nM (active); in assay [6], 4180 nM (active). The Potency is 2350 nM (active) in [7]; 2640 nM (active) in assay [8]; 4180 nM (active) in assay [9]; 2960 nM (active) in assay [10]; 2350 nM (active) in assay [11]; 2640 nM (active) in assay [12]. The Potency is 4690 nM (active) in assay [13]; 1320 nM (active) in assay [14]; 2090 nM (active) in assay [15]; 6620 nM (active) in assay [16]; 2350 nM (active) in [18].

In the case of `COC[C@H](NC(=O)c1cnc(C)s1)C(=O)N[C@@H](COC)C(=O)N[C@@H](Cc1ccccc1)C(=O)[C@@]1(C)CO1`, the Potency in assay [1] is 66.2 nM (active); in assay [2] it was 296 nM (active); in assay [3], 59 nM (active); in [4], 74.3 nM (active); in [5], 93.5 nM (active); in assay [6], 93.5 nM (active). For the same compound, the Potency was 74.3 nM (active) in assay [7]; 74.3 nM (active) in assay [8]; 93.5 nM (active) in assay [9]; 37.2 nM (active) in [10]; 132 nM (active) in assay [11]; 148 nM (active) in assay [12]. The Potency was 1050 nM (active) in [13]; 46.9 nM (active) in [14]; 52.6 nM (active) in [15]; 41.8 nM (active) in assay [16]; 41.8 nM (active) in assay [18].

Turning to `CON=C(C(=O)N[C@@H]1C(=O)N2C(C(=O)O)=C(Cn3ccc(=N)n3CCO)CS[C@H]12)c1csc(N)n1`, the Potency result in [1], in assay [2], in [3], in [4], in [6] and in assay [8] was “inactive” in each case. Further, the Potency result in assay [9], in assay [10], in [12], in [14], in [15] and in assay [17] was “inactive” in each case. In addition, the Potency result in assay [18] is “inactive”.

For the compound `CC(=O)N1CCN(c2ccc(OCc3nn(C)c(C)c3-c3cccc4c(CCCOc5cccc6ccccc56)c(C(=O)O)n(Cc5cccnc5)c34)cc2)CC1`, the Potency in assay [1] is 2350 nM (active); in assay [2] it was 3320 nM (active); in [3], 469 nM (active); in assay [4], 33.2 nM (active); in assay [6] it was 132 nM (active); in assay [7] it was 83.3 nM (active). Also, the Potency in assay [8] was 74.3 nM (active); in assay [10] it was 469 nM (active); in assay [11] it was 52.6 nM (active); in assay [12] it was 3720 nM (active); in assay [14], 16600 nM (active); in assay [15], 33.2 nM (active). In addition, the Potency in assay [17] was 37.2 nM (active); in assay [18], 1050 nM (active).
